From PubChem BioAssay (Tox21)
Records with an inconclusive call do not appear. Calls of active or inactive are those of the source. Calls follow the shape of the dose curve; as a rule, active = well fitted curve in the direction sought with a large enough effect in the repeat runs; inconclusive = weak or mixed curves; inactive = no such curve, though single readings can be large; an effect the other way counts as inactive or inconclusive.

Experiment: qHTS RealTime-Glo MT Cell Viability Assay in HepG2 cells - 32 hour (AID 1224877); also: nearly all actives have a fitted effect of over 55% in size
Conditions: RealTime-Glo luminescence; series mostly up to 76.8 µM; activity change, negative = cytotoxic: at the top concentration
Method in brief: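 Luminescence read-out: viable HepG2 cells reduce a prosubstrate to a NanoLuc substrate, giving a signal proportional to live cell number. Reads taken at 0, 8, 16, 24, 32 and 40 h of compound exposure at 37 C.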
% is scaled to controls: 0 for no effect and ±100 for the full control effect; potency is read from the fitted curve at half-maximal effect.

SMILES	Potency	activity change, negative = cytotoxic
N#CC(C#N)=NNc1cccc(Cl)c1	21.9 µM (active)	
Oc1cc(Cl)c(Cl)c(Cl)c1Cl		-16.2% (inactive)
CC1=C2C[C@H]3[C@@H](CC=C4C[C@@H](O)CC[C@@]43C)[C@@H]2CC[C@]12O[C@@H]1C[C@H](C)CN[C@H]1[C@H]2C		-15.3% [at 35.3 µM] (inactive)
C=CCOC(=O)c1ccccc1N		0.466% (inactive)
O=[N+]([O-])C(Br)Br		-17.9% (inactive)
CCO/N=C(\CC)C1=C(O)CC(c2c(C)cc(C)cc2C)CC1=O (stereo not drawn)		9.88% (inactive)
O=S(=O)(NS(=O)(=O)C(F)(F)F)C(F)(F)F		-21.1% (inactive)
c1ccc(Nc2ccc(Nc3ccccc3)cc2)cc1		-9.73% (inactive)
Nc1ccccc1-c1ccccc1		0.0882% (inactive)
CC(C)[C@@H](Nc1ccc(C(F)(F)F)cc1Cl)C(=O)OC(C#N)c1cccc(Oc2ccccc2)c1 (stereo partly drawn)		2.7% (inactive)
CC(C)N(C(=O)SC/C(Cl)=C/Cl)C(C)C		0.165% (inactive)
COC(=O)c1cc(Oc2ccc(Cl)cc2Cl)ccc1[N+](=O)[O-]		-12.6% (inactive)
CC1(C)C(C=C(Cl)Cl)C1C(=O)OC(C#N)c1ccc(F)c(Oc2ccccc2)c1 (stereo not drawn)		-5.65% (inactive)
CCC(C)Nc1c([N+](=O)[O-])cc(C(C)(C)C)cc1[N+](=O)[O-] (stereo not drawn)		-5.43% (inactive)
BrCC(Br)(Br)Br		-5.05% (inactive)
Oc1ccc([C@H]2CNCc3c2ccc(O)c3O)cc1O		-20.3% [at 35.3 µM] (inactive)
CC(=O)C(Cl)C(=O)N(C)C (stereo not drawn)		2.11% (inactive)
Cc1c([N+](=O)[O-])cc2c(c1[N+](=O)[O-])C(C)(C)CC2(C)C		-5.75% (inactive)
CC(C)=CCN1CC[C@@]2(C)c3cc(O)ccc3C[C@@H]1[C@@H]2C		-6.44% (inactive)
Oc1cc(Cl)cc(Cl)c1		-0.371% (inactive)
O=C(NC(=O)c1ccccc1Cl)Nc1ccc(OC(F)(F)F)cc1		-6.04% (inactive)
C[C@]12Cc3cn[nH]c3C[C@@H]1CC[C@@H]1[C@@H]2CC[C@@]2(C)[C@H]1CC[C@]2(C)O		-10.6% [at 35.3 µM] (inactive)
C#CCC1=C(C)C(OC(=O)C2C(C=C(C)C)C2(C)C)CC1=O (stereo not drawn)		-18.1% (inactive)
c1ccc2c(c1)cc1ccc3cccc4ccc2c1c34		-8.92% (inactive)
Cc1ccc2cc3c(ccc4ccccc43)c3c2c1CC3		0.714% [at 35.3 µM] (inactive)
CC1(C)[C@H](/C=C2\CCSC2=O)[C@@H]1C(=O)OCc1coc(Cc2ccccc2)c1		-19.2% (inactive)
O=C1C[C@@H]2OCC=C3CN4CC[C@]56c7ccccc7N1[C@H]5[C@H]2[C@H]3C[C@H]46		0.525% [at 35.3 µM] (inactive)

Experiment: A CellTox Green Cytotoxicity Assay to monitor cytotoxicity in HepG2 cells - 24 hour (AID 1224878); also: nearly all actives have a fitted effect of over 45% in size
Conditions: CellTox Green fluorescence; series mostly up to 76.8 µM; cytotoxicity: at the top concentration
Method in brief: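 Cytotoxicity was tracked as dead-cell DNA fluorescence in HepG2 cells treated with test compounds at 37 C; each time-point value comes from one kinetic series spanning 0, 8, 16, 24, 32 and 40 h.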

SMILES	Potency	cytotoxicity
N#CC(C#N)=NNc1cccc(Cl)c1	24.5 µM (active)	
Oc1cc(Cl)c(Cl)c(Cl)c1Cl		12% (inactive)
CN(C)c1ccc(N)cc1		0.622% (inactive)
C=CCOC(=O)c1ccccc1N		0% (inactive)
O=[N+]([O-])C(Br)Br		17% (inactive)
Nc1ccc(N=Nc2ccccc2)cc1		3.13% (inactive)
COC(=O)N(OC)c1ccccc1COc1ccn(-c2ccc(Cl)cc2)n1		-10.3% (inactive)
CCNc1nc(NC(C)C(C)C)nc(SC)n1 (stereo not drawn)		-0.0532% (inactive)
Brc1ccc(Oc2ccc(Br)cc2Br)c(Br)c1		-5.9% (inactive)
O=S(=O)(NS(=O)(=O)C(F)(F)F)C(F)(F)F	48.9 µM (active)	
c1ccc(Nc2ccc(Nc3ccccc3)cc2)cc1		-0.564% (inactive)
Nc1ccccc1-c1ccccc1		5.69% (inactive)
CC(C)[C@@H](Nc1ccc(C(F)(F)F)cc1Cl)C(=O)OC(C#N)c1cccc(Oc2ccccc2)c1 (stereo partly drawn)		-3.16% (inactive)
CC(C)Br		-1.52% (inactive)
CC(C)N(C(=O)SC/C(Cl)=C/Cl)C(C)C		12% (inactive)
C[C@]12CC[C@H]3[C@@H](CCC4=CC(=O)CC[C@@H]43)[C@@H]1CC[C@@H]2OC(=O)CCc1ccco1		-0.552% [at 35.3 µM] (inactive)
COC(=O)c1cc(Oc2ccc(Cl)cc2Cl)ccc1[N+](=O)[O-]		-13% (inactive)
CC1(C)C(C=C(Cl)Cl)C1C(=O)OC(C#N)c1ccc(F)c(Oc2ccccc2)c1 (stereo not drawn)		-17.1% (inactive)

SMILES	Potency	cytotoxicity
CCC(C)Nc1c([N+](=O)[O-])cc(C(C)(C)C)cc1[N+](=O)[O-] (stereo not drawn)		2.41% (inactive)
BrCC(Br)(Br)Br		8.13% (inactive)
Oc1ccc([C@H]2CNCc3c2ccc(O)c3O)cc1O	26.8 µM (active)	
CC(=O)C(Cl)C(=O)N(C)C (stereo not drawn)		5.3% (inactive)
Cc1c([N+](=O)[O-])cc2c(c1[N+](=O)[O-])C(C)(C)CC2(C)C		-14.1% (inactive)
CC(C)=CCN1CC[C@@]2(C)c3cc(O)ccc3C[C@@H]1[C@@H]2C		4.41% (inactive)
Oc1cc(Cl)cc(Cl)c1		10.2% (inactive)
O=C(NC(=O)c1ccccc1Cl)Nc1ccc(OC(F)(F)F)cc1		-0.612% (inactive)
C#CCC1=C(C)C(OC(=O)C2C(C=C(C)C)C2(C)C)CC1=O (stereo not drawn)		0.0101% (inactive)
c1ccc2c(c1)cc1ccc3cccc4ccc2c1c34		12.1% (inactive)
O.O.O.O=C([O-])[C@H]([O-])[C@@H]([O-])C(=O)[O-].O=C([O-])[C@H]([O-])[C@@H]([O-])C(=O)[O-].[K+].[K+].[Sb+3].[Sb+3]		6.89% (inactive)
Cc1ccc2cc3c(ccc4ccccc43)c3c2c1CC3		0.466% [at 35.3 µM] (inactive)
Oc1ccc2[nH]cc(CCCCN3CC=C(c4ccccc4)CC3)c2c1	19 µM (active)	
CC1(C)[C@H](/C=C2\CCSC2=O)[C@@H]1C(=O)OCc1coc(Cc2ccccc2)c1		-11.9% (inactive)
CC(C)N(C(=O)CCl)c1ccccc1	inactive	
CCc1cccc(C)c1N(C(=O)CCl)[C@@H](C)COC	49 µM (active)	
FC(F)C(F)(F)OCC(Cn1cncn1)c1ccc(Cl)cc1Cl (stereo not drawn)	48.7 µM (active)	
O=C1C[C@@H]2OCC=C3CN4CC[C@]56c7ccccc7N1[C@H]5[C@H]2[C@H]3C[C@H]46		10.8% [at 35.3 µM] (inactive)
